Test results from PubChem BioAssay AID1839 (Johns Hopkins Ion Channel Center, 2009).
The campaign covered roughly 2,400 compounds. About 220 (9.2%) were called active. The list comes from a sample in which actives are over-represented; it also holds similar structures and randomly drawn compounds. A number with no mark means an inactive call.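 How the source made its calls: active means signal change above the mean of dofetilide-free buffer controls plus 3 SD, so a positive margin; inactive means the rest.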

Experiment: nonspecific flux effects in parental CHO-K1, confirmation, counter-screen for hERG block protection project, cell-based, CHO-K1 parental line, FluxOR thallium flux (AID 1839);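 further: compounds applied alone with no dofetilide to cells lacking hERG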
Settings: CHO-K1 parental cells, FluxOR thallium flux fluorescence; at 10 µM

| SMILES | signal change vs control minus 3*SD hit threshold (margin above threshold, higher = more increase) |
| --- | --- |
| Cc1snnc1C(=O)NC(=S)Nc1ccccc1 | 5.3% (active) |
| COC(=O)CSc1nc(N2CCCCC2)c2c(c1C#N)CCCC2 | -8.9% |
| Cc1cccnc1NC(=O)c1csnn1 | -24.6% |
| CCOC(=O)c1c(O)c2ccccc2n(C)c1=O | -25% |
| CCOC(=O)c1nc(C)n(-c2ccc(Cl)cc2)n1 | -24.3% |
| CC(Oc1ccc(Cl)cc1Cl)C(=O)NC(=S)N1CCc2ccccc21 (stereo not drawn) | -7.9% |
| O=C(c1ccccc1)c1nccn1-c1ccc(Cl)nn1 | -27.6% |
| COc1ccc(OC)c(NC(=O)C(=O)NNC(=O)c2cccs2)c1 | -26.1% |
| Cc1ccccc1NC(=S)NC(=O)c1cc(-c2ccccc2)nc2ccccc12 | -15.1% |
| Cc1ccc(N/C=C/C(=O)c2cccs2)cc1 | -25.9% |
| Nc1ccc2c(c1)C(=O)C(=O)c1ccccc1-2 | -22.4% |
| CCC1(c2ccccc2)NC(=S)N(c2ccc(C)cc2)N1 (stereo not drawn) | 48.2% (active) |
| CCCCCC/C(C)=C1/SC(=S)NC1=O | 39.1% (active) |
| CCCOc1ccc(-c2c(=O)n(O)c3ccccc3[n+]2[O-])cc1 | 29.7% (active) |
| Cc1cc(C)c(C(=O)c2ccc(C(=O)N3CCCCC3)cc2)c(C)c1 | -37.3% |
| CCCN(CC1CC1)C(=S)Nc1ccccc1F | -25.8% |
| Cc1ccc(/C=C(\NC(=O)c2ccccc2)C(=O)N2CCCCC2)cc1 | -35.4% |
| CCCCCCC12CCC(C(=O)O)(CC1)CC2 | -8.9% |
| CCCCNC(=O)c1onc(CSc2nc3ccccc3[nH]2)c1C(=O)NCCCC | -27.7% |
| Cc1onc(-c2ccccc2)c1C(=O)NC(=S)Nc1sc2c(c1C#N)CCC(C)C2 (stereo not drawn) | -18.7% |
| O=c1c2c3c(sc2[nH]c(=S)n1Cc1ccco1)CCC3 | -6.1% |
| O=c1c2ccc(Cl)cc2nc(-c2cccc(C(F)(F)F)c2)n1O | 66.5% (active) |
| COC(=O)C1CCCN1C(=O)COc1ccc(Cl)cc1Br (stereo not drawn) | -25.2% |
| COc1ccc(-c2oc3ccccc3c(=O)c2OC(C)=O)cc1 | -22.3% |
| O=C(NC(=S)N(Cc1ccccc1)Cc1ccccc1)c1ccccc1F | -6.4% |
| CCCCOC(=O)Cn1c2ccc(OC)cc2c2nc3ccccc3nc21 | -28.3% |

| SMILES | signal change vs control minus 3*SD hit threshold (margin above threshold, higher = more increase) |
| --- | --- |
| CC1CCCCC1n1c(=S)[nH]c2ccccc2c1=O (stereo not drawn) | -13.4% |
| CCC1CCCCN1C(=S)NC(=O)c1ccc([N+](=O)[O-])cc1 (stereo not drawn) | -2.3% |
| Cc1ccc(C(=O)n2c(-c3ccccc3)cnc2SCC(=O)Nc2ccc(C)cc2C)cc1 | -8.7% |
| COc1ccc(C(=O)NNC(=O)C(=O)Nc2ccc(C)c(Cl)c2)cc1 | -14.1% |
| O=Cc1cc(-c2ccccc2)[nH]c1-c1ccccc1 | -28.6% |
| CCOC(=O)c1c(NC(=S)NC)sc2c1CCCC2 | -11% |
| COc1ccccc1C(=O)Nc1ccc(C(=O)N2CCCC2)cc1 | -13% |
| O=C(NC(=S)Nc1ccccc1)c1csnn1 | 50.8% (active) |
| C/C(=N/NC(=O)c1cc2ccccc2cc1O)c1ccco1 | 3.4% (active) |
| N=C1S/C(=C\c2ccc(-c3cccc(Cl)c3)o2)C(=O)N1c1nccs1 | -18.8% |
| O=C(NC(=S)N1CCCCCC1)c1ccc(Cl)cc1Cl | -16.7% |
| CC(=O)c1c(N2CCN(Cc3ccccc3)CC2)[nH]c(-c2ccccc2)nc1=S | -16.4% |
| CCOc1ccc(C(=O)Nc2ccccc2C(=O)O)cc1 | -21.4% |
| CCn1c(O)c(N=NC2=NC(=O)CS2)c2ccccc21 | -27% |
| COc1ccc(NC(=O)C2CC3CCC2C3)c(OC)c1 (stereo not drawn) | -22.3% |
| CCn1c(=S)[nH]c2sc3c(c2c1=O)CCCC3 | 8.5% (active) |
| Cc1ccc(N=Cc2cc(Cl)cc(Cl)c2O)nc1 | -26.6% |
| CCOC(=O)c1c(NS(C)(=O)=O)sc2c1CCC(C)C2 (stereo not drawn) | -5.6% |
| C/C(Nc1cccc(F)c1)=C(/C#N)C(N)=O | -24.1% |
| CCc1ccc2nc(NC(=O)c3cc(C)on3)sc2c1 | -21.2% |
| O=C(NC(=S)Nc1nc(-c2ccccc2)cs1)c1ccco1 | -21.2% |
| CCOC(=O)c1sc(NC(=S)NC(=O)c2ccc(OC)cc2)nc1C | -23.3% |
| CCOC(=O)c1sc2ncnc(NCc3ccco3)c2c1C | 1.7% (active) |
| CCc1ccc(C(C)NC(=O)c2ccc(F)cc2)cc1 (stereo not drawn) | -6.8% |
| O=c1c(O)c(-c2cccs2)oc2ccccc12 | 39.2% (active) |
| Cc1ccc(/C=C/C(=O)C2C(=O)c3ccccc3C2=O)cc1 | 8.4% (active) |

| SMILES | signal change vs control minus 3*SD hit threshold (margin above threshold, higher = more increase) |
| --- | --- |
| CCCCn1nc(NC(=O)COC)c2cc3ccc(C)cc3nc21 | -27.6% |
| COc1ccc(NC(=O)CNC(=O)c2cccs2)cc1Cl | -23.5% |
| CCOC(=O)N/N=C\c1ccc(-c2cc(Cl)ccc2Cl)o1 | -32% |
| COc1ccc(/C=N/NC(=O)C(=O)N2CCCC2)cc1 | -11.5% |
| CC(C)Nc1nc(SCC(N)=O)nc(N2CCOCC2)n1 | -27.8% |
| S=c1[nH]c(-c2ccc(Cl)cc2)cs1 | 61.6% (active) |
| Cc1cc(C)nc(SCc2nnc(SCC(=O)Nc3nc(-c4ccccc4)cs3)n2-c2ccccc2)n1 | -32% |
| CCOC(=O)c1sc(NC(=O)c2ccccc2C(=O)O)c(C(=O)OCC)c1C | -19% |
| COc1ccccc1C(=O)NNC(=O)C(=O)Nc1ccc(C)cc1 | 59.6% (active) |
| CCc1ccc(C(=O)CSc2nc3ccccc3c(=O)[nH]2)cc1 | -26.7% |
| CC12CCC(C/C1=N\N=C1\NC(=O)/C(=C\c3ccc(Cl)cc3)S1)C2(C)C (stereo not drawn) | -20.2% |
| Oc1c(Br)cc(Br)cc1C=Nc1ccc2c(c1)OCCO2 | -5.9% |
| COc1ccc(OC)c(S(=O)(=O)NCc2cn3cccc(C)c3n2)c1 | -37.6% |
| O=c1c2cc(Cl)ccc2nc(-c2ccc(Cl)c(Cl)c2)n1O | 62.4% (active) |
| CC1=[N+]([O-])C(C)(C)C(c2ccc(Br)cc2)=[N+]1[O-] | -17% |
| CCCCOC(=S)NC(=O)c1sc2ccccc2c1Cl | 24.5% (active) |
| Cc1cccc(C(=O)NC(=S)N2CCc3ccccc3C2)c1 | -1.3% |
| COc1cc(OC)cc(-c2nc3ccccc3c(=O)n2OC(=O)c2ccc(Br)cc2)c1 | -34.9% |
| CC1Cc2ccccc2N1C(=S)NC(=O)c1ccc(Cl)cc1Cl (stereo not drawn) | 23.8% (active) |
| Cc1cc(=S)[nH]c2c(C)cccc12 | -20% |
| CN(C)S(=O)(=O)c1cc(NC2CC(=O)N(c3ccc(F)cc3)C2=O)ccc1Cl (stereo not drawn) | -30.5% |
| CCn1c(=S)[nH]c2sc3c(c2c1=O)CCCCC3 | 37.1% (active) |
| CCc1nnc(NC(=O)C2CCCCN2S(=O)(=O)c2ccccc2)s1 (stereo not drawn) | -23% |
| CNC(=O)c1ccc(NC(=O)CN2c3cccc4cccc(c34)S2(=O)=O)cc1 | -22% |
| N#C/C(=N\Nc1ccccc1F)c1nc(-c2ccccc2)cs1 | -39.4% |
| CCN(CC)C(=O)CN1C(=O)c2cccc3cccc(c23)C1=O | -21.1% |

| SMILES | signal change vs control minus 3*SD hit threshold (margin above threshold, higher = more increase) |
| --- | --- |
| S=c1nc(Cc2ccc(Cl)cc2)[nH]c2ccccc12 | 7.6% (active) |
| Cc1nc(-c2ccccc2)cn(O)c1=O | -14.6% |
| CC1CCc2sc(-c3n[nH]c(=S)o3)cc2C1 (stereo not drawn) | -19.1% |
| O=C(COc1coc(CN2CCc3ccccc3C2)cc1=O)Nc1cccc(Cl)c1 | -31.3% |
| CCC1=NN(C(=O)c2ccc(Cl)cc2)C(O)(c2ccccc2)C1 (stereo not drawn) | -32.2% |
| CC1CCc2c(sc3[nH]c(=S)n(C)c(=O)c23)C1 (stereo not drawn) | 23.8% (active) |
| C=CCn1c2ccccc2c(=O)c2cc(C#Cc3ccsc3)ccc21 | -24.5% |
| O=C(O)c1ccccc1NC(=O)c1cc2ccccc2oc1=O | -21.3% |
| Cc1ccc(-c2csc(=S)[nH]2)cc1 | 59.2% (active) |
| COc1ccccc1C(=O)NNC(=O)C(=O)Nc1ccc(C)c(Cl)c1 | 55.4% (active) |
| COc1cc(NC(=O)c2ccccc2)c(OC)cc1NC(=O)Cc1ccc(Br)cc1 | -10.9% |
| CN(C)c1ccc(C(CNS(=O)(=O)c2ccc([N+](=O)[O-])cc2)N2CCCC2)cc1 (stereo not drawn) | -29% |
| CC(=O)c1c(C)[nH]c(-c2ccccc2)nc1=S | -20.4% |
| COc1cccc(C=NCCCN=Cc2cccc(OC)c2O)c1O | 0.5% (active) |
| CC(C)OC(=O)c1c(NS(=O)(=O)c2ccccc2)sc2c1CCCC2 | -18.4% |
| Oc1oc(-c2cccc3ccccc23)nc1/C=N/c1nccs1 | -19.4% |
| COC(=O)c1sccc1NC(=O)CSc1ccccc1NS(=O)(=O)c1cc(Cl)ccc1Cl | -29.7% |
| CCOc1ccccc1NC(=S)NC(=O)c1ccco1 | -16.7% |
| CCCCCOCC1CC(C/C(C)=N/Nc2nc(-c3ccccc3)cs2)C(=O)O1 (stereo not drawn) | -31.7% |
| CCOC(=O)C1=NN(C(=O)c2cccc(Br)c2)C(O)(C(C)(C)C)C1 (stereo not drawn) | 49.8% (active) |
| CCCCCN(C(=O)CCC(=O)OCC(=O)N(C)C1CCCCC1)c1c(N)n(CCCC)c(=O)[nH]c1=O | -20.9% |
| O=c1[nH]c(C(Cl)(Cl)Cl)nc2ccc3ccccc3c12 | -12% |
| Cc1nnc(SCc2cc(=O)oc3cc(O)ccc23)n1Cc1ccccc1 | -27.2% |
| CCOc1cc(/C=C2/C(=O)ON=C2C)ccc1O | -38.8% |
| Cc1ccccc1NC1=NC(=S)N(c2ccccc2)C12CCCCC2 | -2.6% |
